CYP2C9 act: increases human cytochrome P450 2C9 activity | P11712 | recombinant CYP2C9, luciferin-H conversion, luminescence; stronger effect = higher value; factor 1 = untreated enzyme, 0 = blocked | activation factor at 5 µM | actives 1.4% (n = 96,000);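 active means activation factor of 2 or more for CYP2C9 at a 5 µM dose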;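 further: 0 = sulfaphenazole-blocked wells and 1 = vehicle-only wells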
CYP2C19 act: cytochrome P450 2C19 (human) activation; 96,000 tested, under 10 active; P33261; activation factor at 5 µM; recombinant CYP2C19, luciferin-H EGE luminescence; stronger effect = higher value; 0 = fully inhibited enzyme, 1 = untreated enzyme;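 active means activation factor of at least 2 at 5 µM in the primary screen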;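 further: 0 = wells with 2.5 mM tranylcypromine and 1 = vehicle-only wells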
Target sequence (P33261 whole entry, looked up): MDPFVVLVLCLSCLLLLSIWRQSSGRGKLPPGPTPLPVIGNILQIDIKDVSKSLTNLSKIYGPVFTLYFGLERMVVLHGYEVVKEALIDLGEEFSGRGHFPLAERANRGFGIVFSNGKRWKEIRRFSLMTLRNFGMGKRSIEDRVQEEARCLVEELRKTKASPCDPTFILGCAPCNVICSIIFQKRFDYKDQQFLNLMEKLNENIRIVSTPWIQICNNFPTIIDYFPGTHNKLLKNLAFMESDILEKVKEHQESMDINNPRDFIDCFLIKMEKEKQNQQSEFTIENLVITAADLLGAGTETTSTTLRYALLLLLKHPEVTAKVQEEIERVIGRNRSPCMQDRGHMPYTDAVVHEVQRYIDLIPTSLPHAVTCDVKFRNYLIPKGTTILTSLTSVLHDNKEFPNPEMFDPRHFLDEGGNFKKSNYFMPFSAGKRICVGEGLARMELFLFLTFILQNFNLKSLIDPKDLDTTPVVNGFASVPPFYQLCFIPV
CYP2C9 inh: blocks human cytochrome P450 2C9; CYP2C9 Supersomes, luciferin-H conversion, luminescence; inhibition, % at 5 µM; AID 777; actives 20% (n = 96,000); P11712;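 active means blocking of liver enzyme CYP2C9 beyond about 50% at 5 µM, limit read from the data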
CYP2C19 inhib: inhibitors of human CYP2C19; P33261; CYP2C19 Supersomes, luciferin-H EGE luminescence, 30 min; inhibition, % at 5 µM; actives 21% (n = 96,000);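 active means CYP2C19 inhibition above a set limit at 5 µM in the primary screen, cut at about 50% in these data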;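 further: plate controls were negative control wells for no effect and 2.5 mM tranylcypromine positive control for full effect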
PostGolgi yeast: growth inhibition of a yeast mutant, post-Golgi transport screen; actives 0.9% (n = 98,000); inhibition, % at 10 µM; post-Golgi transport phenotypic cell assay;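 further: yeast cells grown in 1536-well plates; yeast grown about 18 h at 30C before absorbance read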
PostGolgi ctrl: inhibits growth of the yeast control strain; efflux-deficient yeast background strain, growth absorbance A615, 16 h; inhibition, % at 10 µM; actives 5% (n = 98,000); AID 738
* hit, by the source's call; x = no result shown. Shown are actives, neighbours in structure and some others; about 32% of the full set was active somewhere. Unless noted, no stated cut-off is given here; in the data, active means inhibition above about 30%; inactive means the rest.

SMILES | CYP2C9 act | CYP2C19 act | CYP2C9 inh | CYP2C19 inhib | PostGolgi yeast | PostGolgi ctrl
O=C(Nc1cccc(Cl)c1)c1csc(-c2ccccc2)n1 | 0.4 | 1.1 | 58* | -10 | -4 | 12
CCn1nc(NC(=O)c2ccccn2)c2cc3cccc(C)c3nc21 | 0.9 | 1 | 7 | 2 | 2 | 12
COc1ccc(NC(=O)c2sccc2SCc2cccc(C(F)(F)F)c2)cc1 | 0.3 | 0.5 | 69* | 50* | -4 | 17
Cc1nc(S(=O)(=O)c2ccc(Cl)cc2)c(NCc2ccccc2)o1 | 1 | 0.6 | 3 | 40 | 1 | 8
Cc1ccnc(NC2c3ccccc3C(=O)N2Cc2ccccc2Cl)c1 (stereo unspecified) | 0.8 | 0.9 | 23 | 5 | 0 | 18
CCOc1ccc(N2C(=O)CN=C2Nc2ccccc2F)cc1 | 0.9 | 1 | 8 | 4 | -11 | 2
CC1(C)Oc2ccc(NC(=O)C3COc4ccccc4O3)cc2O1 (stereo unspecified) | 0.2 | 0.1 | 76* | 93* | -6 | 18
COc1ccc(S(=O)(=O)Nc2ccc(O)c3ccccc23)cc1 | 0.3 | 0 | 67* | 97* | x | x
COc1ccccc1CNC(=O)CCCOc1cc(=O)n(C)c2ccccc12 | 1.3 | 1 | -28 | 4 | 4 | 19
CC1(C)CC(=O)c2cc(OCC(=O)N3CCN(c4ccccc4F)CC3)ccc2O1 | 0.5 | 0.3 | 49 | 68* | -1 | 14
CC1CN(C(=O)COC(=O)c2cccs2)CC(C)O1 (stereo unspecified) | 1.1 | 1 | -10 | 2 | 7 | 4
COc1cc(NC(=O)CN(c2ccc(C)cc2)S(=O)(=O)c2c(C)n[nH]c2C)cc(OC)c1 | 0.2 | 0.2 | 84* | 82* | -12 | 3
COC(=O)c1ccccc1NC(=O)C1CCN(S(C)(=O)=O)CC1 | 1.3 | 1 | -31 | 2 | 11 | 13
Cc1[nH]c2ccccc2c1C(=O)CSc1nc2ccccc2c(=O)n1CCCN1CCOCC1 | 0.1 | 0.3 | 85* | 73* | 0 | 36*
COc1ccc(NC(=O)CCCN2C(=O)C3C4C=CC(C4)C3C2=O)c(OC)c1 (stereo unspecified) | x | x | x | x | 9 | 5
CC1CCCN(S(=O)(=O)c2ccc3c(c2)CCN3C(=O)C2CCC2)C1 (stereo unspecified) | 0.7 | 1 | 28 | 2 | 9 | 12
CCOc1ccc(CCNC(=O)CCn2cccc2)cc1OCC | 0.6 | 0.5 | 43 | 45 | -3 | -2
CC1(C)CC(NC(=O)C23CCC(C)(/C(=N/O)C2)C3(C)C)CC(C)(C)N1 (stereo unspecified) | 1.1 | 1.2 | -9 | -21 | x | x
COc1ccc(C(=O)Nc2cccc(C(C)=O)c2)c(OC)c1OC | 0.8 | 0.4 | 15 | 63* | 12 | 1
CCC(CC)C(=O)NCCc1ccc(S(N)(=O)=O)cc1 | 0.5 | 1.1 | 49 | -14 | 8 | -1
CCOC(=O)Nc1ccc2c(c1)N(C(=O)CCN1CCOCC1)c1ccccc1S2 | 0.7 | 0.3 | 26 | 65* | 14 | 7
COCCNC(=O)C(C)Oc1ccc(Cl)cc1Cl (stereo unspecified) | 0.5 | 0.1 | 46 | 94* | 5 | 6
CCC(c1nnnn1Cc1ccccc1)N1CCN(C(=O)c2ccco2)CC1 (stereo unspecified) | 0.8 | 0.7 | 16 | 26 | -4 | 3
c1ccc(OCCSc2nnnn2-c2ccccc2)cc1 | 0.6 | 0.9 | 36 | 11 | 1 | 8
COc1cc(-c2nnc(COC(=O)c3c4c(nc5ccccc35)CCCC4)o2)cc(OC)c1OC | 0.2 | 0.3 | 79* | 68* | -2 | 23
SMILES | CYP2C9 act | CYP2C19 act | CYP2C9 inh | CYP2C19 inhib | PostGolgi yeast | PostGolgi ctrl
Cc1cccc(N2CCN(C(=O)Cn3cccc3C(=O)c3ccccc3)CC2)c1C | 1.2 | 0.6 | -20 | 42 | 2 | 18
CC(C)(C)NS(=O)(=O)c1ccc(-c2csnn2)s1 | 0.7 | 0.1 | 28 | 93* | -1 | 4
Cc1ccc2[nH]c3c(c2c1)CN(C(=O)CN1CCCc2ccccc21)CC3 | 1 | 0.6 | 5 | 39 | -9 | 19
O=C(CN(C(=O)Cn1nnc(-c2ccc(F)cc2)n1)C1CCCC1)NC1CCCC1 | 1 | 1 | -1 | 5 | 6 | 10
CCOc1cc(C)c(C(C)C)cc1S(=O)(=O)n1ccc(C)n1 | 0.6 | 0.5 | 38 | 54* | 7 | 27
COc1ccc(S(=O)(=O)N2CN(Cc3ccco3)c3nc4ccccc4nc32)cc1 | 0.5 | 0.3 | 54* | 70* | -2 | 15
Cc1nc(OCc2ccccc2)c2sc3nc4c(cc3c2n1)COC(C)(C)C4 | 0.8 | 0.8 | 20 | 25 | -2 | 12
C=CCNC(=O)CCCOc1ccc(C)cc1 | 0.4 | 0.3 | 60* | 73* | -5 | -3
CN(C)c1ccc(/C=C(/NC(=O)c2ccccc2)C(=O)N/N=C/c2ccc([N+](=O)[O-])c(O)c2)cc1 | 0.7 | 1 | 31 | 1 | 21 | 8
C=CCOc1c(CNc2ncn[nH]2)cccc1OC | 1 | 0.9 | 5 | 12 | 5 | -6
Cc1cc(=S)n(-c2ccccc2)n1C | 1 | 1 | -4 | 4 | 9 | -8
Cc1ccc(-c2nnc(Nc3ccccc3)o2)cc1 | 0.8 | 0.6 | 22 | 45 | 0 | 4
Cc1onc(-c2ccccc2Cl)c1C(=O)Nc1c(C)n(C)n(-c2ccccc2)c1=O | 1 | 1 | -3 | 0 | 4 | -4
O=C(NC1CCCC1)C1CC1c1ccccc1 (stereo unspecified) | 0.4 | 0.3 | 63* | 73* | 11 | 4
CCOc1ccc2sc(NS(=O)(=O)c3ccc(OC)c(OC)c3)nc2c1 | 0.1 | 0.7 | 92* | 28 | -4 | 4
COC(=O)c1c(NC(=O)c2nc3ncccn3n2)sc(C(=O)N(C)C)c1C | 1.1 | 1.1 | -6 | -10 | x | x
Cc1ccc2nc(SCC(=O)c3ccc(Cl)s3)[nH]c2c1 | 0.4 | 0.5 | 60* | 48 | 0 | 19
CCN(CC)S(=O)(=O)c1ccc(NS(=O)(=O)c2cccc(C)c2)cc1 | 0.1 | 0.6 | 91* | 40 | 0 | -3
O=C(CSCC(=O)NCc1ccco1)NCc1ccco1 | 1 | 1 | 2 | 4 | 1 | 8
CCOc1nc(Nc2ccc(OC)c(Cl)c2)nc(N2CCN(c3ccc(OC)cc3)CC2)n1 | 0.3 | 0.7 | 67* | 31 | -5 | 6
COC(=O)Cn1cnc2c(C#N)c3n(c2c1=O)CCCCC3 | 0.9 | 0.9 | 12 | 14 | 0 | -3

Source: PubChem BioAssay (several laboratories)
